Results reported in PubChem BioAssay (NCI).
This is part of a sample that, as a whole, favours compounds with a hit. Of some 79,000 tested, about 15% had one in any assay. No stated cut-off is given here; in the data, active means growth inhibition above about 70%; inactive means the rest.

Legend:
[1] = NCI Yeast Anticancer Drug Screen. Data for the rad50 strain (AID 155);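 further: 0% = growth of vehicle-only cultures of the same strain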; conditions: S. cerevisiae rad50 strain growth inhibition; at 50.0 µM; hits give high values
Method in brief: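 Genetically altered yeast (DNA repair pathway); compound treatment; growth inhibition vs vehicle ctrl.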

[2] = NCI Yeast Anticancer Drug Screen. Data for the mec2-1 strain (AID 157); conditions: S. cerevisiae mec2-1 strain, at 50.0 µM, hits give high values
Method in brief: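 Yeast mec2-1 mutant treated with compound. Readout: growth inhibition vs vehicle controls.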

[3] = NCI Yeast Anticancer Drug Screen. Data for the sgs1 mgt1 strain (AID 161);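 further: 0% = growth of cultures given vehicle only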; conditions: S. cerevisiae sgs1 mgt1 strain, at 50.0 µM, hits give high values
Method in brief: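 Inhibition of yeast growth, normalised to vehicle-treated controls, is reported for a strain bearing genetic alterations in DNA damage repair.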

[4] = NCI Yeast Anticancer Drug Screen. Data for the cln2 rad14 strain (AID 165);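 further: 0% = growth equal to vehicle treated cultures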; conditions: S. cerevisiae cln2 rad14 strain, at 50.0 µM, hits give high values
Method in brief: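 cln2 rad14 yeast strain; compound exposure; growth inhibition read vs vehicle controls.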

[5] = NCI Yeast Anticancer Drug Screen. Data for the bub3 strain (AID 167); conditions: S. cerevisiae bub3 mutant strain, at 50.0 µM, hits give high values
Method in brief: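 Yeast carrying a defined mutation is treated with each compound, and growth is compared with that of vehicle-exposed cells to give inhibition.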

[6] = NCI Yeast Anticancer Drug Screen. Data for the mlh1 rad18 strain (AID 175); conditions: S. cerevisiae mlh1 rad18 strain growth inhibition; at 50.0 µM; hits give high values
Method in brief: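 Yeast w/ defined DNA-repair lesions; compound exposure; growth vs vehicle controls → % inhibition.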

Measured: growth inhibition

CCN(CC)CCNc1ccc2ncn3c4c(OC)cccc4c(=O)c1c23
inactive: [1] 2.7% | [2] -17.1% | [3] 21.8% | [4] 18.4% | [5] -46.8% | [6] 67.2%

CC(C)CCCC(C)C1CCC2C3CC=C4CC(OC(=O)Nc5ccc(S(=O)(=O)N6CCCCC6)cc5)CCC4(C)C3CCC12C (configuration not stated)
inactive: [1] 2.3% | [2] 2.45% | [3] 1.65% | [4] -5.8% | [5] -3.75% | [6] 6.45%

COc1c(NC(=O)Nc2ccc(F)c([N+](=O)[O-])c2)cccc1[N+](=O)[O-]
inactive: [1] 7.85% | [2] 22.1% | [3] 10% | [4] 2.8% | [5] 20.1% | [6] 27.8%

Cc1cc(S(=O)(=O)O)cc(Cl)c1N
inactive: [1] -11.3% | [2] -27.9% | [3] -0.85% | [4] -0.5% | [5] -23.8% | [6] -9.4%

COC(=O)c1ccccc1NC(=O)c1ccccc1C(=O)O
inactive: [1] 6.4% | [2] 41% | [3] 35% | [4] -6.55% | [5] 28.5% | [6] 37.2%

CC1=CC(=O)C2=C(C)CCC3C(C)C(=O)OC3C12 (configuration not stated)
inactive: [1] -4.2% | [2] -9.85% | [3] -6.75% | [4] 10.8% | [5] -3.55% | [6] -60.7%

CCOC(=O)/C=C1\NC(=O)N(CCCCCCN2C(=O)N/C(=C\C(=O)OCC)C2=O)C1=O
inactive: [1] 44.7% | [2] 13.3% | [3] 39.2% | [4] 7.95% | [5] -1.95% | [6] 29.9%

CC(C)CCCC(C)C1CCC2C3CC=C4CC(OC(=O)C56C=CC(=O)C5C5C=CC6CC5)CCC4(C)C3CCC12C (configuration not stated)
inactive: [1] 11.4% | [2] 21.6% | [3] -1.2% | [4] 2.25% | [5] 1.65% | [6] 20.9%

CCC(C)(CC(=O)O)CC(=O)O
inactive: [1] -13.9% | [2] 7.45% | [3] -15.7% | [4] 0.85% | [5] 2.7% | [6] 5.3%

NC(=S)N/N=C1/C(=O)N(c2ccccc2)C(=O)C1C(=O)Nc1ccccc1 (configuration not stated)
inactive: [1] 46.2% | [2] 16.8% | [3] 38% | [4] 0.9% | [5] -0.25% | [6] 39.1%

CCCOCN1COCN=C1NC#N
inactive: [1] 28.8% | [2] 12.3% | [3] -4.7% | [4] -0.05% | [5] 5.65% | [6] 5.75%

[Cl][Ce]([Cl])[Cl]
inactive: [1] 28.1% | [2] 14.2% | [3] 24.9% | [4] 16.4% | [5] 24.1% | [6] 15.6%

CCOC(=O)Nc1ccc(C2SCCN2C(=O)NC)cc1 (configuration not stated)
inactive: [1] 8.35% | [2] -22.1% | [3] 18.4% | [4] 17.4% | [5] 5.85% | [6] 32.2%

CC(c1ccccc1)C1OCCO1 (configuration not stated)
inactive: [1] -7.45% | [2] -27.4% | [3] -15.8% | [4] -30.8% | [5] -28.2% | [6] 28.7%

CCOc1ccc(Nc2ncnc3sc4c(c23)CCCC4)cc1
inactive: [1] 10.3% | [2] -1% | [3] -1.15% | [4] 12.7% | [5] 17.2% | [6] 8.9%

CCCC(SCCO)C(CC)CSCCO (configuration not stated)
inactive: [1] -16.8% | [2] -9.55% | [3] 2.65% | [4] -14.5% | [5] 13.1% | [6] 5.7%

COc1ccccc1NC(=O)C1=C(C)NC(C)=C(C(=O)Nc2ccccc2OC)C1c1ccco1
inactive: [1] -4.8% | [2] -8.65% | [3] 20.4% | [4] 4.3% | [5] 29.4% | [6] -11.9%

C=C(CO)CC(CC(=C)CCS(=O)(=O)c1ccccc1)S(=O)(=O)c1ccccc1 (configuration not stated)
inactive: [1] 8.55% | [2] 1.75% | [3] -0.9% | [4] 8.85% | [5] 7.35% | [6] -5.75%

O=C(NCCc1ccccc1)[C@H]1CCCC[C@@H]1CCO
inactive: [1] 19.4% | [2] 0.85% | [3] -31.9% | [4] 0.4% | [5] -39.8% | [6] -28.6%

COc1ccc(CCCN2c3ccccc3Sc3ccccc32)cc1
inactive: [1] -6.1% | [2] -3.35% | [3] -21.2% | [4] -23.9% | [5] -19.9% | [6] -5.7%

CCC(=O)c1ccc(F)cc1
inactive: [1] 10.2% | [2] -20.9% | [3] 4.5% | [4] 20.3% | [5] -5.3% | [6] 20.4%

CC(C)(O)CCC(O)C(C)(O)C1CCC2(O)C3=CC(=O)C4(O)CC(O)C(O)CC4(C)C3CCC12C (configuration not stated) (tested in a mixture with another compound)
inactive: [1] -5.3% | [2] -17.9% | [3] 6.15% | [4] -12.2% | [5] -17.4% | [6] -47.7%

Cc1ccc(NCC(O)CN2CCOCC2)cc1 (configuration not stated)
inactive: [1] 34.2% | [2] 14.3% | [3] 27.2% | [4] -8.05% | [5] 6.5% | [6] 36.2%

COc1cc(/C=C/C=C(C(=O)O)C(=O)O)cc(OC)c1OC
inactive: [1] -5% | [2] -1.2% | [3] -14.7% | [4] -11.4% | [5] -6.2% | [6] -4.45%

[Cl][Pd][Cl].[NH-]CC1(C[NH-])CCCCC1
inactive: [1] 3.5% | [2] -1.1% | [3] 3.75% | [4] -64.2% | [5] 7.7% | [6] 5.95%

CC1CC2=C(C(=O)c3ccccc3C2=O)C(C)O1 (configuration not stated)
inactive: [1] 3.15% | [2] -29.5% | [3] -4.4% | [4] -31.7% | [5] 41.5% | [6] 9.1%

CSc1nc(NC2OCC(OC(C)=O)C(OC(C)=O)C2OC(C)=O)c(N=CC=Nc2c(NC3OCC(OC(C)=O)C(OC(C)=O)C3OC(C)=O)nc(SC)n(C)c2=O)c(=O)n1C (configuration not stated)
inactive: [1] -4.3% | [2] -4.85% | [3] -19.8% | [4] -16.3% | [5] 7.95% | [6] 12.4%

N#CCCn1nc(SC2CCCCC2)c(=O)[nH]c1=O
inactive: [1] -4.05% | [2] 1.95% | [3] 2.45% | [4] 32.3% | [5] 4.75% | [6] 4.3%

COc1ccc(NC2CC(C)N(C(=O)c3ccccc3)O2)cc1 (configuration not stated)
inactive: [1] -42.1% | [2] -37.2% | [3] -19.1% | [4] 12.3% | [5] -21.6% | [6] -19.2%

O=C(O)c1cc2cc(S(=O)(=O)O)ccc2cc1O
inactive: [1] 4% | [2] -0.95% | [3] -6.9% | [4] -25.2% | [5] -11.8% | [6] 30.4%

Cc1ccc(C)n1N(c1ccccc1)c1ccccc1
inactive: [1] -13.6% | [2] 7.1% | [3] 2.65% | [4] -36.4% | [5] 21.6% | [6] 9.1%

COc1ccc(Nc2nnc(-c3nsc4ccccc34)s2)cc1
inactive: [1] -2.5% | [2] -28.4% | [3] -37.9% | [4] 22.2% | [5] -27.9% | [6] -24.9%

O=S(=O)(Cc1c[nH]c2ccccc12)c1ccccc1
inactive: [1] 34.1% | [2] -3.2% | [3] 31.1% | [4] 11.3% | [5] 20.5% | [6] 37.6%

CCOC(=O)C1C(=S)NC(=O)C1C#N (configuration not stated)
inactive: [1] 0.3% | [2] -0.05% | [3] 1.35% | [4] 0.75% | [5] 11.3% | [6] -4.7%

N#CCc1nc(-c2ccccc2)n[nH]1
inactive: [1] 11.2% | [2] 4.55% | [3] 13.1% | [4] 5.6% | [5] 4.5% | [6] 11.7%

CCCCOB1OC(c2ccccc2)(c2ccccc2)c2ccccc2C(c2ccccc2)(c2ccccc2)O1
inactive: [1] 31.1% | [2] 3.65% | [3] 27.2% | [4] 3.85% | [5] -2.1% | [6] 22.6%

CCOC(=O)C(CC)(C(=O)OCC)C(C)CC (configuration not stated)
inactive: [1] 11.3% | [2] -1.65% | [3] 15.1% | [4] -5.9% | [5] -7.55% | [6] -1.25%
